In PubChem BioAssay (NCI):
This is part of a sample that, as a whole, favours compounds with a hit. Of some 83,000 tested, about 20% had one in any assay.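 How to read the values: 0–100, growth inhibition (40 = 60% inhibited); 0, no net growth; -100 to 0, cell death (-40 = 40% of starting cells died; -100 = all dead).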 Unmarked numbers belong to inactive results. The source made the active and inactive calls. Rule for the calls: active = growth percent below 10; inactive = the rest.

test system: RXF 393 renal; assay: NCI-60 one-dose screen, 48 h (100 = growth as untreated, 0 = no growth, -100 = all killed); conditions: 10 µM

Compound | growth
COc1ccc(-c2csc(NC(=O)CSc3nc(C)c(-c4ccccc4)n3Nc3ccccc3)n2)cc1 | 63.9%
Cc1cccc(C)c1NC(=O)c1sc2nc3c(cc2c1N)C(=O)CCC3 | 94.4%
CC(=O)CSC(C)=O | 109%
S=C1SCC(c2ccccc2)S1 (stereo not drawn) | 105%
CC(=O)N(C)c1ccc(Nc2ccc(Nc3ccc(N(C)C(C)=O)cc3)c3c2C(=O)c2ccccc2C3=O)cc1 | 81.7%
COc1ccc(CN2CCC(N3CCCC3=O)c3cc(Cl)ccc32)cc1 (stereo not drawn) | 126%
CN(C)c1ccc(Cc2ccc(N(C)C)cc2Cl)c(Cl)c1 | 93.2%
Clc1cc2c(c(CSc3nc4ccccc4n4cccc34)c1)OCOC2 | 34.2%
CC(=O)n1c(-c2ccc(Cl)c(Cl)c2)cn(-c2ccc(Cl)cc2)c1=O | -31.2% (active)
C#Cc1ccc(-n2c(/C=C/c3ccc4ccccc4n3)nc3ncccc3c2=O)cc1 | -82.5% (active)
CSc1nn(-c2ccccc2)c2ncnc(Oc3ccccc3)c12 | 83.6%
COc1ccc(-c2nc(-c3nc4cc(Cl)c(F)cc4[nH]3)c3ccccn23)cc1 | 87.8%
C/C(=N\Nc1nc2ccccc2s1)c1ccncn1 | 9.64% (active)
Nc1cc2c(cc1Cl)-c1ccc([N+](=O)[O-])cc1/C2=N\O | 104%
CN(C)CCN1C(=O)c2cccc3cc(N)cc(c23)C1=O | 18.3%
CCCCCCNC(=O)Oc1ccc(/C(=C(/CC)Cc2ccccc2)c2ccc(OCCN3CCCCC3)cc2)cc1 | 73.8%
Nc1nc(N)c(NC(=O)CNc2ccc(C(=O)O)cc2)c(N)n1 | 96.4%
COc1ccc(-c2nn(-c3cccc(NC(=O)c4cc(C(F)(F)F)cc(C(F)(F)F)c4)c3)cc2-c2ccncc2)cc1Cl | 62.8%
O=C1/C(=C\c2ccccc2)CN(C(=O)c2ccccc2)C/C1=C\c1ccccc1 | -21.2% (active)
COc1ccc(/C=C2/CN(C(=O)c3ccc(C)cc3)C/C(=C\c3ccc(OC)cc3)C2=O)cc1 | 92.3%

Compound | growth
COc1ccc(S(=O)(=O)NCCCNc2nccc(-c3c(-c4ccc(F)cc4)nc4sccn34)n2)cc1 | 68.1%
COc1ccc(-c2cc(-c3ccc(N(C)C)cc3)c(C#N)c(N3CCCC3)n2)cc1 | -2.09% (active)
CCOC(=O)N/N=C\C(C)=N\NC(=O)OCC | 125%
CN(C)Cc1cn(-c2ncc(-c3ccc(C(F)(F)F)cc3)c(NC3CCCCCC3)n2)nn1 | 93.6%
CC(C)=NNc1ncnc2c1ncn2C1OC(CO)C(O)C1O (stereo not drawn) | 23.1%
O=C(Nc1cccc(-n2cc(-c3ccncc3)c(-c3ccc(O)c(Cl)c3)n2)c1)c1cc(C(F)(F)F)cc(C(F)(F)F)c1 | 33.5%
CCCC(F)C(=O)O (stereo not drawn) | 117%
Nc1nc(Nc2ccccc2)n[nH]1 | 104%
COc1ccc(-n2c(SCc3cc(OC)c(OC)c(OC)c3)nc3ccc(C)cc3c2=O)cc1 | 52.8%
O=C(Nc1ccc(CN2CCc3nc4cc(O)c(O)cc4cc32)cc1)c1ccc(Cl)c(Cl)c1 | 89.4%
CCOCCOCCOCCOCCOCCOCCOCCOCCOCCO (tested in a mixture with another compound) | 37.3%
CCCCCCc1cc(N=Nc2ccc(S(=O)(=O)Nc3cc(C)nc(C)n3)cc2)c(O)cc1O | 118%
CCN1CCN(c2nc3ccccc3c3c(=O)c4ccccc4sc23)CC1 | 29.8%
COc1ccc(-c2nn(-c3cccc(NC(=O)Nc4ccccc4)c3)cc2-c2ccncc2)cc1Cl | -59.3% (active)
C#Cc1ccc(-n2c(/C=C/c3ccc4ccccc4c3)nc3ncccc3c2=O)cc1 | -21.4% (active)
Cc1ccc(S(=O)(=O)Oc2ccc3c4c(c(=O)oc3c2)CCCCC4)cc1 | 68.6%
N=C(N)c1ccc(-c2ccc(-c3cccs3)s2)cc1 | 75.8%
COc1cc(-c2cc(/C=C/C(=O)c3ccc(N)cc3)[nH]n2)cc(OC)c1OC | -23.2% (active)
CCOC(=O)C(NC(=O)C(Cl)Cl)C(O)c1ccccc1 (stereo not drawn) | 78.7%

test system: SF-268 CNS; assay: as above; conditions: 10 µM

Compound | growth
COc1ccc(-c2csc(NC(=O)CSc3nc(C)c(-c4ccccc4)n3Nc3ccccc3)n2)cc1 | 44.7%
Cc1cccc(C)c1NC(=O)c1sc2nc3c(cc2c1N)C(=O)CCC3 | 103%
CC(=O)CSC(C)=O | 105%
S=C1SCC(c2ccccc2)S1 (stereo not drawn) | 111%
CC(=O)N(C)c1ccc(Nc2ccc(Nc3ccc(N(C)C(C)=O)cc3)c3c2C(=O)c2ccccc2C3=O)cc1 | 76.5%
COc1ccc(CN2CCC(N3CCCC3=O)c3cc(Cl)ccc32)cc1 (stereo not drawn) | 108%
CN(C)c1ccc(Cc2ccc(N(C)C)cc2Cl)c(Cl)c1 | 103%
Clc1cc2c(c(CSc3nc4ccccc4n4cccc34)c1)OCOC2 | 85.4%
CC(=O)n1c(-c2ccc(Cl)c(Cl)c2)cn(-c2ccc(Cl)cc2)c1=O | -32.7% (active)
C#Cc1ccc(-n2c(/C=C/c3ccc4ccccc4n3)nc3ncccc3c2=O)cc1 | -49.5% (active)
CSc1nn(-c2ccccc2)c2ncnc(Oc3ccccc3)c12 | 92.5%
COc1ccc(-c2nc(-c3nc4cc(Cl)c(F)cc4[nH]3)c3ccccn23)cc1 | 75.3%
C/C(=N\Nc1nc2ccccc2s1)c1ccncn1 | 45.5%
Nc1cc2c(cc1Cl)-c1ccc([N+](=O)[O-])cc1/C2=N\O | 79.1%
CN(C)CCN1C(=O)c2cccc3cc(N)cc(c23)C1=O | 37.8%
CCCCCCNC(=O)Oc1ccc(/C(=C(/CC)Cc2ccccc2)c2ccc(OCCN3CCCCC3)cc2)cc1 | 80.9%
Nc1nc(N)c(NC(=O)CNc2ccc(C(=O)O)cc2)c(N)n1 | 119%
COc1ccc(-c2nn(-c3cccc(NC(=O)c4cc(C(F)(F)F)cc(C(F)(F)F)c4)c3)cc2-c2ccncc2)cc1Cl | 72.6%
O=C1/C(=C\c2ccccc2)CN(C(=O)c2ccccc2)C/C1=C\c1ccccc1 | 23.6%
COc1ccc(/C=C2/CN(C(=O)c3ccc(C)cc3)C/C(=C\c3ccc(OC)cc3)C2=O)cc1 | 87.4%

Compound | growth
COc1ccc(S(=O)(=O)NCCCNc2nccc(-c3c(-c4ccc(F)cc4)nc4sccn34)n2)cc1 | 50.6%
COc1ccc(-c2cc(-c3ccc(N(C)C)cc3)c(C#N)c(N3CCCC3)n2)cc1 | 96.7%
CCOC(=O)N/N=C\C(C)=N\NC(=O)OCC | 105%
CN(C)Cc1cn(-c2ncc(-c3ccc(C(F)(F)F)cc3)c(NC3CCCCCC3)n2)nn1 | 88.5%
CC(C)=NNc1ncnc2c1ncn2C1OC(CO)C(O)C1O (stereo not drawn) | 40.9%
O=C(Nc1cccc(-n2cc(-c3ccncc3)c(-c3ccc(O)c(Cl)c3)n2)c1)c1cc(C(F)(F)F)cc(C(F)(F)F)c1 | 76.8%
CCCC(F)C(=O)O (stereo not drawn) | 107%
Nc1nc(Nc2ccccc2)n[nH]1 | 112%
COc1ccc(-n2c(SCc3cc(OC)c(OC)c(OC)c3)nc3ccc(C)cc3c2=O)cc1 | 80.6%
O=C(Nc1ccc(CN2CCc3nc4cc(O)c(O)cc4cc32)cc1)c1ccc(Cl)c(Cl)c1 | 96.6%
CCOCCOCCOCCOCCOCCOCCOCCOCCOCCO (tested in a mixture with another compound) | 21.8%
CCCCCCc1cc(N=Nc2ccc(S(=O)(=O)Nc3cc(C)nc(C)n3)cc2)c(O)cc1O | 110%
CCN1CCN(c2nc3ccccc3c3c(=O)c4ccccc4sc23)CC1 | 45.6%
COc1ccc(-c2nn(-c3cccc(NC(=O)Nc4ccccc4)c3)cc2-c2ccncc2)cc1Cl | 27.9%
C#Cc1ccc(-n2c(/C=C/c3ccc4ccccc4c3)nc3ncccc3c2=O)cc1 | 37.8%
Cc1ccc(S(=O)(=O)Oc2ccc3c4c(c(=O)oc3c2)CCCCC4)cc1 | 77.2%
N=C(N)c1ccc(-c2ccc(-c3cccs3)s2)cc1 | 101%
COc1cc(-c2cc(/C=C/C(=O)c3ccc(N)cc3)[nH]n2)cc(OC)c1OC | -9.2% (active)
CCOC(=O)C(NC(=O)C(Cl)Cl)C(O)c1ccccc1 (stereo not drawn) | 99.3%
